DAX1 inh-1 = DAX1 (NR0B1) inhibitors, primary screen, cell-based, HEK293, Gal4-DAX1, luciferase luminescence; Nuclear receptor subfamily 0 group B member 1 (Homo sapiens), P51843; HEK293 Gal4-DAX1 luciferase reporter; inhibition, % at 6.75 µM; 340,000 tested, 0.99% active; AID 504766, 2011;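 active means inhibition above the mean over all tested compounds plus 3 SD, cut at about 4.2% in these data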;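 further: inhibition shows as a rise in luminescence from relieved DAX1 repression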
DAX1 inh-2 = DAX1 (NR0B1) inhibitors on StAR promoter, primary screen, cell-based, luminescence, SF-1 (NR5A1), full-length DAX-1; HEK293T StAR-luciferase reporter, SF-1/DAX-1 repression relief; inhibition, % at 6.8 µM; 370,000 tested, 1.1% active; AID 652010, 2013;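 active means inhibition above the mean over all tested compounds plus 3 SD, cut at about 3.6% in these data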;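 further: higher inhibition means more luminescence from relief of DAX-1 repression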
hgDAF-12 ag = H. glycines DAF-12 receptor agonists, primary screen, cell-based, luminescence, HEK293, GAL4 fusion, UAS-luciferase | activation, % at 6.8 µM | HEK293 GAL4-hgDAF12 UAS-luciferase reporter, agonist luminescence; normalized to butyrate control | AID 687014, 2013 | 370,000 tested, 1.8% active | Nuclear hormone receptor DAF-12 (Heterodera glycines), GAL4 fusion;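 active means activation above a cutoff set at the mean of all screened compounds plus 3 SD, cut at about 10% in these data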
Wee1 stabilizer = Wee1 degradation inhibitors, primary screen, cell-based, HeLa, Wee1K328M-luciferase, luminescence; HeLa Luc-Wee1K328M stability; 100% = proteasome inhibitor MG132 effect; reporter increase, % at 5 µM; 220,000 tested, 1.2% active;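 active means activation above the mean of all tested compounds plus 3 SD, set per screening run, cut at about 8.8% in these data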;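 further: cells exposed to compound for 20 h before luminescence read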
Target sequence (P30291 whole entry K328M): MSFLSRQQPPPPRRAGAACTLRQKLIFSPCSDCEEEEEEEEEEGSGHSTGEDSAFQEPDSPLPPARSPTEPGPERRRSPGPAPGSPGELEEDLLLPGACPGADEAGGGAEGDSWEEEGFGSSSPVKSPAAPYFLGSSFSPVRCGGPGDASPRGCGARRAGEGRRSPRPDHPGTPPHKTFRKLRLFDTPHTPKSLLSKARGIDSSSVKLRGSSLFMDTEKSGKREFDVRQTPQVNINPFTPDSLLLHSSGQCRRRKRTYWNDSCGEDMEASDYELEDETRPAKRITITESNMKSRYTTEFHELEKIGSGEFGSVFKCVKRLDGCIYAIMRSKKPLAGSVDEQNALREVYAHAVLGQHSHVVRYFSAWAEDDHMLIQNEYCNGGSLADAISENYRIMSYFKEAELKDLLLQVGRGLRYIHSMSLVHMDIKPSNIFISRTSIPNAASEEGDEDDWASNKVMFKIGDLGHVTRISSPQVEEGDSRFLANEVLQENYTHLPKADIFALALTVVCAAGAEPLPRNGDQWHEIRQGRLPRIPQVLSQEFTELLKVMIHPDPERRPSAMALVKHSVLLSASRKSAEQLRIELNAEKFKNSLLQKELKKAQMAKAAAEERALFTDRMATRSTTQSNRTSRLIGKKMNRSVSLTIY
hcDAF-12 act = H. contortus DAF-12 nuclear receptor activators, primary screen, cell-based, luminescence, HEK293, lit1-tk-luc reporter; activation, % at 6.8 µM; 370,000 tested, 1.4% active; HEK293 hcDAF-12 lit1-tk-luc reporter; 0% DMSO, 100% Δ7-dafachronic acid;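 active means activation above the mean of all tested compounds plus 3 SD, cut at about 5.5% in these data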
ssDAF12 agonist = S. stercoralis DAF-12 nuclear receptor activators, primary screen, cell-based, luminescence, HEK293, GRIP1 co-expression, lit1-tk-luc. HEK293 ssDAF-12/GRIP1 lit1-tk-luc reporter; % of 3 µM dafachronic acid response. Nuclear hormone receptor DAF-12 (Strongyloides stercoralis). 370,000 tested, 1% active. activation, % at 6.8 µM;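 active means activation above the mean over all tested compounds plus 3 SD, cut at about 0.9% in these data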
hgDAF12 ag = H. glycines DAF-12 receptor agonists, confirmation, cell-based, luminescence, HEK293, GAL4-LBD fusion. HEK293 GAL4-hgDAF12 luciferase reporter, agonist mode; percent of butyrate response. shares compounds with hgDAF-12 ag. 3,300 tested, 80% active. activation, % at 6.8 µM;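 active means mean activation over triplicate wells above the hit cutoff derived from the earlier primary screen, cut at about 11% in these data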
LXRb DAF12 ctr = LXR agonists, Gal4 luciferase reporter, confirmation, counter-screen for hgDAF-12 agonist project, cell-based, luminescence, HEK293, H. glycines campaign; AID 743051, 2013; shares compounds with hgDAF-12 ag; 24 h; activation, % at 6.8 µM; 3,300 tested, under 10 active;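 active means mean activation of the triplicate above a set limit carried over from the primary screen, none filed active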
Large screens that a line does not name were inactive (follow-up assays come after a bar, where shown). Sampled rows, rich in hits. Any-hit rate of the full collection: about 4.6%.

Clc1ccc2oc(-c3ccccc3)nc2c1	none
O=C(NNC1=C(C(=O)C(F)(F)F)CCC1)c1ccccc1Cl	none
O=c1c2c(nc3cc(-c4ccc(F)cc4)[nH]n13)CCC2	DAX1 inh-2 4.1, hgDAF-12 ag 15.0, hcDAF-12 act 6.4 | hgDAF12 ag 16.8 | LXRb DAF12 ctr inactive
CC(C)CC(=O)Nc1ccc2nn(-c3ccccc3)nc2c1	hgDAF-12 ag 14 | hgDAF12 ag 16 | LXRb DAF12 ctr inactive
O=C(/C=C/c1ccccc1)CCN1CCCCC1	none (no result: Wee1 stabilizer)
Brc1ccccc1C1CC(c2ccccc2)=Nc2ccccc2N1 (centres undefined)	hgDAF-12 ag 14 | hgDAF12 ag inactive | LXRb DAF12 ctr inactive
CC(C)(C)[C@H]1COC(=O)[C@H](NC(=O)OCC2c3ccccc3-c3ccccc32)C/C=C\C[C@@H](CC(=O)N(CCO)Cc2ccccc2)C(=O)N1	none (no result: Wee1 stabilizer)
CC(C)(C)C(=O)Nc1nc(-c2ccccc2)ns1	none
COc1ccc(N=C2SCC(=O)N2c2ccc(OC)cc2)cc1	none
CCCN(CC(=O)Nc1ccccc1C)C(=O)c1cnc(C)cn1	none (no result: Wee1 stabilizer)
O=c1c2ccccc2oc2ccc(NCCCN3CCOCC3)cc12	hgDAF-12 ag 13 (no result: Wee1 stabilizer) | hgDAF12 ag 16 | LXRb DAF12 ctr inactive
CN(C)Cc1c(-c2ccc(Cl)cc2)nc2ccccn12	DAX1 inh-1 5.4, hgDAF-12 ag 18.2 | hgDAF12 ag inactive | LXRb DAF12 ctr inactive
Cc1ccc(-c2nc(Nc3cccc(C)c3)sc2CC(=O)O)cc1	hgDAF-12 ag 17 | hgDAF12 ag inactive | LXRb DAF12 ctr inactive
COC(=O)[C@]12C[C@H](CC(=O)NCc3cccc(C(F)(F)F)c3)C(=O)N(Cc3cccc4ccccc34)C1=C[C@H](COCc1ccccc1)O[C@@H]2C	none (no result: DAX1 inh-1, Wee1 stabilizer)
Cc1ccc2c(c1)-c1c(cnn1CC(=O)NCCc1ccc(O)cc1)CO2	none (no result: DAX1 inh-1, Wee1 stabilizer)
COc1ccc(-c2cn3nc(SCC(=O)NC4CCCCC4)ccc3n2)cc1	hgDAF-12 ag 15 (no result: Wee1 stabilizer) | hgDAF12 ag 15 | LXRb DAF12 ctr inactive
CCOc1cc(C=NN=C2c3ccccc3-c3ccccc32)ccc1O	none (no result: Wee1 stabilizer)
O=C(Nc1nc2c(s1)CN(Cc1ccccc1)CC2)C1CCCC1	none
O=C(/C=C/Nc1ccc([N+](=O)[O-])cc1)c1ccc(Br)cc1	none
c1ccc(C2=Nc3ccccc3NC(c3ccccc3)C2)cc1 (centres undefined)	hgDAF-12 ag 14 | hgDAF12 ag 15 | LXRb DAF12 ctr inactive
CCOC(=O)N/N=C\c1ccccc1OC/C=C/c1ccccc1	hgDAF-12 ag 14.3 (no result: Wee1 stabilizer) | hgDAF12 ag inactive | LXRb DAF12 ctr inactive
Oc1ccc(-c2cn3ccccc3n2)cc1	hgDAF-12 ag 13 | hgDAF12 ag 15 | LXRb DAF12 ctr inactive
CCOC(=O)C1(C)CCCCCN1C(=O)c1ccc(OC)cc1 (centres undefined)	none (no result: DAX1 inh-1, Wee1 stabilizer)
O=C(Nc1ccc2c(c1)OCCO2)NC1CCCCC1	hgDAF-12 ag 13.5 | hgDAF12 ag 16.4 | LXRb DAF12 ctr inactive
CC(=O)c1sc(Nc2ccccc2)nc1C	none (no result: DAX1 inh-1, Wee1 stabilizer)
COC(=O)[C@]12C[C@H](CC(=O)N3CCN(C(=O)c4ccco4)CC3)C(=O)N(Cc3cccc4ccccc34)C1=C[C@H](COCc1ccccc1)O[C@@H]2C	none (no result: DAX1 inh-1, Wee1 stabilizer)
O=C(COC(=O)c1cc2ccccc2oc1=O)Nc1ccc(F)cc1F	hgDAF-12 ag 16.5 | hgDAF12 ag 15.8 | LXRb DAF12 ctr inactive
O=C(Nc1nccs1)c1ccc(-c2ccc(F)cc2)o1	hgDAF-12 ag 16.7 | hgDAF12 ag 14.3 | LXRb DAF12 ctr inactive
c1ccc2oc(-c3ccc4nc[nH]c4c3)nc2c1	DAX1 inh-2 3.8, hgDAF-12 ag 19 | hgDAF12 ag 18 | LXRb DAF12 ctr inactive
Cc1ccccc1CN1CCCCC(NC(=O)c2cc(-c3ccccc3)no2)C1=O (centres undefined)	none (no result: DAX1 inh-1, Wee1 stabilizer)
CCOc1ccc(Cl)cc1-c1cc(C(=O)NCCOC)[nH]n1	none (no result: DAX1 inh-1, Wee1 stabilizer)
COc1ccc(Cn2nnc(C(=O)Nc3ccc4c(c3)OCCO4)c2N)cc1Br	none (no result: Wee1 stabilizer)
COc1ccc(C(=O)NCCSC2CCCCC2)cc1	hgDAF-12 ag 16 | hgDAF12 ag 11 | LXRb DAF12 ctr inactive
O=C1CC(c2ccc(F)cc2)Sc2nc(-c3ccccc3)c(-c3ccccc3)n21 (centres undefined)	none
O=C(Nc1ccc2c(c1)OCO2)Nc1ccc2c(c1)OCO2	DAX1 inh-2 4.0, hgDAF-12 ag 22.2 | hgDAF12 ag 16.8 | LXRb DAF12 ctr inactive
Clc1ccc(Cc2noc(-c3cccs3)n2)cc1	hgDAF-12 ag 18.6 | hgDAF12 ag inactive | LXRb DAF12 ctr inactive
O=C(NCCc1ccccc1)Nc1ccc2c(c1)OCO2	hgDAF-12 ag 16.3 | hgDAF12 ag 16.6 | LXRb DAF12 ctr inactive
COC(=O)c1cc(=O)n(Cc2ccc(F)cc2)c(=Nc2ccccc2)s1	none
O=Cc1c(OCc2ccccc2)ccc2ccccc12	hgDAF-12 ag 14.3, Wee1 stabilizer 11.4, ssDAF12 agonist 0.9 | hgDAF12 ag inactive | LXRb DAF12 ctr inactive
O=C(NC1CCCCC1)C(c1ccccc1)n1c(=O)c(-c2cc3ccccc3[nH]2)nc2ccccc21 (centres undefined)	none (no result: DAX1 inh-1, Wee1 stabilizer)
C[C@H](O)C#Cc1ccc2c(c1)O[C@@H](CN(C)Cc1ccc(-c3ccccc3)cc1)[C@H](C)CN([C@@H](C)CO)S2(=O)=O	none (no result: Wee1 stabilizer)
COc1ccc(-c2nc(CCl)cs2)cc1OC	none
O=C(Nc1ccc([N+](=O)[O-])cc1)Nc1ccc2c(c1)OCCO2	hgDAF-12 ag 17.1 | hgDAF12 ag 19.5 | LXRb DAF12 ctr inactive
CC(C)(C)c1ccc(NC(=O)c2ccsc2)cc1	hgDAF-12 ag 16.9, hcDAF-12 act 6.5, ssDAF12 agonist 1.0 (no result: DAX1 inh-1) | hgDAF12 ag 16.1 | LXRb DAF12 ctr inactive
